Shiga inhibitor = Shiga toxin inhibition; Vero cells, Shiga toxin protein synthesis inhibition reporter; inhibition, % at 38.7 µM; actives 9.2% (n = 290,000); in the data active means inhibition mostly above about 28%, no sharp cut-off; inactive means mostly below about 43%; further: 0% is about no effect
Giardia FBPA inh = inhibitors of Giardia lamblia fructose-1,6-bisphosphate aldolase; purified Giardia FBPA; actives 0.71% (n = 290,000); A8B2U2; Potency, µM (series often up to 59.6 µM), for the others: at the highest dose activity, negative = inhibition, hits mostly inhibitors; AID 2451; further: potency means the concentration at half of the fitted maximal effect; on the % scale 0 is the no-effect control and ±100 the full control effect; nearly all actives have a fitted effect of over 55% in size
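Giardia FBPA (40 nM reagent) was preincubated 10 min at RT with compound (up to 57.5 uM final), then substrate plus GAPDH/TPI/NAD/arsenate coupling system with diaphorase/resazurin was added; resorufin fluorescence (525/598 nm) was read after 20 min.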
Tb PYK inh = T. brucei pyruvate kinase inhibition | Q57TT1 | TbPYK enzyme, Kinase-Glo Plus ATP luminescence, 45 min | Potency, µM (titrated, usually from 76.8 µM), inactives show top-dose activity, negative = inhibition, hits mostly inhibitors | actives 0.12% (n = 410,000) | AID 624173; further: potency means the concentration at half of the fitted maximal effect; on the % scale 0 is the no-effect control and ±100 the full control effect; nearly all actives have a fitted effect of over 50% in size
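Screened from lowest to highest concentration, compounds were pinned into TbPYK/substrate mixtures, and ADP (130 uM final) was added. Plates sat at room temperature for 45 min prior to Kinase-Glo Plus detection by luminescence.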
RE007 growth inh = less growth of the S. pombe RE007 Vpr strain. S. pombe RE007 Vpr strain, BacTiter-Glo ATP luminescence, 24 h. actives 0.21% (n = 360,000). Potency, µM (titrated, usually from 92.2 µM), for the others: top-dose activity change, negative = less growth, actives largely listed as inhibitors; active means well fitted falling curve with a large enough effect; inconclusive means small, poorly fitted or top-dose-only effect; inactive means no such curve, though single readings can be large or run the other way; further: potency means the concentration at half of the fitted maximal effect; on the % scale 0 is the no-effect control and ±100 the full control effect; nearly all actives have a fitted effect of over 50% in size
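Fission yeast RE007 carrying one integrated HIV-1 vpr copy, seeded at OD 0.01 in PMG+AL medium with 23 nL pinned compound. Grown 24 h at 30 degrees; viability read by BacTiter-Glo luminescence after 5 min.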
LmPK inh = blocks Leishmania mexicana pyruvate kinase activity. actives 0.37% (n = 290,000). purified LmPK, Kinase-Glo ATP luminescence, 1 h. Potency, µM (series often up to 57.5 µM), for inactives: top-dose activity change, negative = inhibition, usual class: inhibitors. Q27686. AID 1721; further: potency means the concentration at half of the fitted maximal effect; on the % scale 0 is the no-effect control and ±100 the full control effect
Target sequence (Q27686 whole entry, looked up): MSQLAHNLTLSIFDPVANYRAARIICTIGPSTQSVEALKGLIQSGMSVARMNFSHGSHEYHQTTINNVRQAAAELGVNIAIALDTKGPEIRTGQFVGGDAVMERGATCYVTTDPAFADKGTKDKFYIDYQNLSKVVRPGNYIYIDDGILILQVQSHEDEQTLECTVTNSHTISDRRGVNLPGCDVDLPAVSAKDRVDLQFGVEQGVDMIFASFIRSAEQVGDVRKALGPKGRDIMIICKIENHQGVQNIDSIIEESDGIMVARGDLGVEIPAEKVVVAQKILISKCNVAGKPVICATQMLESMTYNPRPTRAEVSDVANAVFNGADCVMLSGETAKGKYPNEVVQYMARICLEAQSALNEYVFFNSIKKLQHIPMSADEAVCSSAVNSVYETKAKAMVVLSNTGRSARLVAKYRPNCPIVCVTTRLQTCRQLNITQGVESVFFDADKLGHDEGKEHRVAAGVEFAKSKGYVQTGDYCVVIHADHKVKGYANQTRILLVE
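Kinase-Glo luminescence read after 1 h RT reaction of 0.1 nM LmPK with 0.5 mM PEP and 0.1 mM ADP. Activity scaled between uninhibited and enzyme-free controls.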
Cycloheximide cs = counter-screen for Shiga toxin inhibitors: cycloheximide protein synthesis inhibition | actives 12% (n = 300,000) | max response, % | cell reporter, cycloheximide protein synthesis inhibition counterscreen; in the data active means max response mostly above about 13%, no sharp cut-off; inactive means mostly below about 14%; further: read at 38.3 µM for the half of the compounds with a filed dose; 0% is about no effect
* = called active by the depositor. This excerpt belongs to a sample that is enriched for hits. Unless noted, the call rests on the fitted dose curve; in most records, active means well fitted curve in the direction sought with a large enough effect; inconclusive means small, poorly fitted or top-dose-only effect, or another doubt; inactive means no such curve, though single readings can be large; an effect the other way counts as inactive or inconclusive.

How did CCOC(=O)c1ccc(NC(=O)c2cnccn2)cc1 do in these assays?
Shiga inhibitor: 26.5; Giardia FBPA inh: 1.8%; Tb PYK inh: 2.7%; RE007 growth inh: 1.9%; LmPK inh: -6.7%; Cycloheximide cs: 19.9*

How did CCC(C)c1ccc(NC(=S)NN2CCOCC2)cc1 (centres undefined) do in these assays?
Shiga inhibitor: 87.3*; Giardia FBPA inh: -16.7%; Tb PYK inh: 1.0%; RE007 growth inh: 3.8%; LmPK inh: 8.0%; Cycloheximide cs: 42.3*

Results for CC1CCCCN1C(=O)CSc1nc(-c2ccccc2)cn1N (centres undefined) ?
Shiga inhibitor: 46.4*; Giardia FBPA inh: 1.4%; Tb PYK inh: 2.1%; RE007 growth inh: 3.6%; LmPK inh: 3.1%; Cycloheximide cs: 24.9*

How did Cc1ccc(CSCC(=O)Nc2ccc3c(c2)OCO3)cc1 do in these assays?
Shiga inhibitor: 57.4*; Giardia FBPA inh: -4.2%; Tb PYK inh: -3.0%; RE007 growth inh: 21.2%; LmPK inh: 1.1%; Cycloheximide cs: 21.3

What do the screens show for `O=c1c(-c2cc(F)cc(F)c2)nc2cnc(N3CCNCC3)nc2n1C1CC1`?
Giardia FBPA inh: -2.3%

How did COc1ccc(Cc2nc3ccc(C(=O)NCCCSC)cc3o2)cc1OC do in these assays?
Shiga inhibitor: 39.4*; Giardia FBPA inh: 8.2%; Tb PYK inh: -1.7%; RE007 growth inh: 7.0%; LmPK inh: -0.2%; Cycloheximide cs: 45.1*

What do the screens show for `Cc1cccc2cc(/C=N/Nc3ccc(C(=O)O)cc3)c(Cl)nc12`?
Shiga inhibitor: 127.9*; Giardia FBPA inh: 1.8%; Tb PYK inh: -0.6%; RE007 growth inh: 8.3%; LmPK inh: 1.9%; Cycloheximide cs: 68.3*

What do the screens show for `CCOc1ccc(NC(=S)NCc2ccc3c(c2)OCO3)cc1`?
Shiga inhibitor: 22.5; Giardia FBPA inh: -2.1%; Tb PYK inh: 2.1%; RE007 growth inh: 17.7%; LmPK inh: 11.2%; Cycloheximide cs: 9.1*

What do the screens show for `COc1ccc2oc(-c3ccccc3)c(OC)c(=O)c2c1`?
Giardia FBPA inh: -0.5%

Results for O[C@@H]1CCN2Cc3ccccc3N=C12 ?
Shiga inhibitor: 9.8; Giardia FBPA inh: -19.2%; Cycloheximide cs: -1.2

Results for O=C(N/N=C/c1ccoc1)c1cccc([N+](=O)[O-])c1 ?
Shiga inhibitor: 27.1; Tb PYK inh: 1.0%; RE007 growth inh: -3.1%; LmPK inh: 3.3%; Cycloheximide cs: 22.5

How did Cc1ccc2c(CC(=O)Nc3ccc(S(=O)(=O)Nc4nc(C)cc(C)n4)cc3)coc2c1 do in these assays?
Tb PYK inh: -7.2%

How did CCOc1ccc(/C=C/C(=O)Oc2ccc(OC)cc2)cc1 do in these assays?
Shiga inhibitor: -12.1; Giardia FBPA inh: 6.4%; Tb PYK inh: 1.5%; RE007 growth inh: 5.1%; LmPK inh: 1.0%; Cycloheximide cs: -3.6

What do the screens show for `CNc1cc([N+](=O)[O-])ccc1N/C=C/C(=O)c1cccs1`?
Shiga inhibitor: 107.3*; Giardia FBPA inh: -4.9%; Tb PYK inh: 0.9%; RE007 growth inh: -0.2%; LmPK inh: -1.7%; Cycloheximide cs: 32.6*

Results for CCOc1ccc(NC(=O)Cn2nc(SC)c(S(=O)(=O)c3ccccc3)c2N)cc1 ?
Tb PYK inh: -3.3%

What do the screens show for `Cc1ccc(/C=C/c2nnc(-c3ccccc3)o2)cc1`?
Shiga inhibitor: 64.8; Giardia FBPA inh: -0.4%; Tb PYK inh: -12.6%; RE007 growth inh: -3.3%; LmPK inh: -15.7%; Cycloheximide cs: 22.9*

Results for Cc1cccc(NC(=O)c2ccc3snnc3c2)c1C ?
Tb PYK inh: 4.0%
